# Data published in the supplement of paper PMC6555819.
# Tested on: RARb homodimer (NR concentration 270 nM)
# Assay: PBM binding z-score (relative to random genomic background probes); higher = stronger binding; sequences stand for … in GC…GCGATTGACAGCGTAGAATGAAGG
# In short: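 Binding buffer was PBS pH 7.4 with 2% milk, 0.02% Triton X-100, 1 mM DTT, 0.2 mg/mL BSA and 0.4 mg/ml salmon testes DNA. In it, ligand-free nuclear receptor dimers were incubated 1 h on custom Agilent 4×180K protein-binding microarrays carrying double-stranded probes. Antibodies against each partner (one per run) detected binding, and z-scores were calculated against random background probes after regression normalization of scanned fluorescence.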
row,Sequence,PBM binding z-score
1,AATACAGGGCCACTAGGCCAGAGTAGGTACGAAT,0.294
2,TCTTGTAAATCAGCAGGTTAAGAAAGCTGGCCAA,-0.0241
3,ACTATTAGTTGACTTAGGGCAACCGTTACGACGC,1.34
4,CAAACTAGGTCCCGAAAGGTCAAAGTCGAATGAC,4.87
5,CGTCCACGGTCAGCAGGTCAGTGAAAGCGACGTG,3.48
6,ATCGAAAGGTCGGAGGTGAGTATACCCACCCGAA,2.03
7,GCTTACGGGTCAAAGGTTATTGCATGAATAGAAT,3.23
8,ATTCGGAGGACAAAGGTCAGAGCTACGCCAGTGA,4.59
9,GGTAGCAGGCCATTTGGGTCACTCAATGACGGGC,2.01
10,GATACAGGGTCAGCTCGAGGCCAGAGTATGGAAA,3.45
11,GCTTGTAGATCAAGGTTAAGATAGACTAAGCTAA,0.293
12,ACTATTAGATGAGACGAGGGCAACCGATAGGTTG,1.3
13,AATACAGGGTCAACGTAGGCCAGAGTACGCACAG,3.8
14,GCATGTAGGTAATACAAGGTGAAAGTCCGATTGT,0.748
15,TCTATTAGTTGACGGGCAACCGACGAGTCCGTTT,-0.1
16,GCTTTTAGATCAAGGTTAAGAAAGACTAAGCTAA,0.302
17,TCGAGTAGGTTACCAATGGGGCATTCTGCTTTCT,0.45
18,CCTAGCGGGCCAGGGTCACTCAAGCATTTCGCTT,2.48
19,GCTTGTAGATCAAGGATAAGAAAGACTAAGCTAA,-1.36
20,ATATGTAGGTTAAGGGTCATCCAGGTTGGTTCGC,4.18

row,Sequence,PBM binding z-score
1,ACAGACAGGTGAGTGAAGGTAACTCACCTGGACG,0.335
2,CGAACTAGGTCAGAACAGGTCAGTGAAGGATGAT,3.88
3,TCCATTAGTTGAAGGGCAACCGACGAGTCCGTTT,1.47
4,CCTAGTTCGTCAAGGTCACACACGCTATAGGTAC,4.36
5,CCTATTAGTTGACCACAAGGGCAACCGAAGCTCG,1.95
6,CCTATTAGTTGACCATAAGGGCAACCGCAGCTCG,2.18
7,TCTGCTAGGTCAGTTGGTAAGCTAACGAGCTGCC,1.95
8,GCAGACAGGTGAAACGCAGGTAACTCAAGGTGGC,0.0427
9,CCTCGGAGGACAACAGGCGGTCAGAGCTGCCAGA,1.43
10,TCTTGTAGATCAAAAGAGGTTAAGAAAGTGCGCT,0.976
11,CCTACTGGGCCAAAAAGGTCATTGAAGCCGATAA,4.33
12,CAAACTAGGTCACGGAAGGTCAAAGTCGAATGAC,5.47
13,AGAATGAGGTTGTACGTAGATCAGGGAAGAAAGT,0.561
14,GTATCAAGGTGAATAGGTCGTTGATGAGTAGGCG,1.83
15,AGAACGAGGGCACGCTGAGATGATAGCAGAGTAG,1.2
16,AGTCAAAGTTCATCTAGATAACGTAAGATATGCT,3.87
17,CGAACTAGGTCAGAACAGGAGAGTGAAGGATGAT,1.69
18,CAAACTAGGTGACCGGAAGGTCAAAGTCCGCATG,4.4
19,ACAGACAGGTGAGTGAAGGAAACTCAGCTGGACG,-0.566
20,ATCCCAAGGTGATCGTGAGGTCGTTGATACTAAC,1.61
